These results are taken from PubChem BioAssay (EPA / NIEHS).

The nature of test [1]: CCTE_Shafer_MEA_acute_spike_number: CCTE's Neural Acute Assay for Total Number of Spikes, Shafer Lab (AID 2284008; active means hit-call score of the fitted dose curve at least 0.9, where 1 is the maximum; inactive means score below 0.9;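 on AC50: curve fitted for decrease in spike count so AC50 reflects inhibitors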). A digest of the protocol:
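Cortical neurons from rat, matured to DIV 13 or 15 on microelectrode arrays, are recorded at 37 C before and during 40-min exposure to 0.03-40 uM compound. Wells need >/= 10 active electrodes.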

The nature of test [2]: CCTE_Simmons_MITO_max_resp_rate: CCTE's HepG2 Seahorse XF Respirometric Screening Assay at Maximal Respiratory State [uncoupled], Simmons Lab (AID 2284002; active means hit-call score of the fitted dose curve at least 0.9, where 1 is the maximum; inactive means score below 0.9). Particulars: actives raise or lower the signal. A digest of the protocol: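 Maximal respiration in HepG2 cells is recorded as OCR by Seahorse XF following FCCP injection. Compounds span 125 nM–100 uM final; activity is called in either direction against DMSO.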

Test [3] can be described thus: CCTE_Simmons_MITO_inhib_resp_rate: CCTE's HepG2 Seahorse XF Respirometric Screening Assay at Inhibited Respiratory State [full ETC block], Simmons Lab (AID 2284006; active means hit-call score of the fitted dose curve at least 0.9, where 1 is the maximum; inactive means score below 0.9). Particulars: actives raise or lower the signal. A digest of the protocol:
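HepG2 oxygen consumption was measured by Seahorse XF after compound, FCCP, then rotenone/antimycin A injections. Seven concentrations from 125 nM to 100 uM (final) were tested, with 6-min kinetic reads over 72 minutes. Inhibited-state OCR was fitted bidirectionally against DMSO.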

Test [4] can be described thus: CCTE_Simmons_MITO_viability: CellTiter-Glo Viability Assessment for CCTE's HepG2 Seahorse XF Respirometric Screening Assay [post-hoc], Simmons Lab (AID 2284007).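 On AC50: cells exposed to chemical for 90 min before the ATP read; actives lower ATP signal relative to DMSO baseline meaning reduced viability.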 A digest of the protocol:
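HepG2 cells exposed 90 min to 7 concentrations from 125 nM to 100 uM final, then ATP measured by luciferase luminescence. Three biological replicates per concentration; DMSO vehicle; dichlone control at 10 nM–100 uM.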
Background: ATP-based viability assays read luminescence as a measure of living cells.

Test [5] deals with Nucleoli Translocation, AR (gene 367) (UniProt P10275). As to the kind of experiment: UPITT_HCI_U2OS_AR_TIF2_Nucleoli_Antagonist: University of Pittsburgh U2OS Androgen Receptor-Transcriptional Intermediary Factor 2 (AR-TIF2) Antagonism High Content Imaging Assay for Nucleoli Translocation (AID 2283997). A digest of the protocol: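 Measured quantity was AR-RFP fluorescence localized to nucleoli in engineered U2OS cells also bearing TIF2-GFP, acquired on automated high-content imagers. Primary testing used 20 uM compound; actives were confirmed in triplicate wells.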
Sequence of Nucleoli Translocation, AR (gene 367) (P10275 whole entry, looked up): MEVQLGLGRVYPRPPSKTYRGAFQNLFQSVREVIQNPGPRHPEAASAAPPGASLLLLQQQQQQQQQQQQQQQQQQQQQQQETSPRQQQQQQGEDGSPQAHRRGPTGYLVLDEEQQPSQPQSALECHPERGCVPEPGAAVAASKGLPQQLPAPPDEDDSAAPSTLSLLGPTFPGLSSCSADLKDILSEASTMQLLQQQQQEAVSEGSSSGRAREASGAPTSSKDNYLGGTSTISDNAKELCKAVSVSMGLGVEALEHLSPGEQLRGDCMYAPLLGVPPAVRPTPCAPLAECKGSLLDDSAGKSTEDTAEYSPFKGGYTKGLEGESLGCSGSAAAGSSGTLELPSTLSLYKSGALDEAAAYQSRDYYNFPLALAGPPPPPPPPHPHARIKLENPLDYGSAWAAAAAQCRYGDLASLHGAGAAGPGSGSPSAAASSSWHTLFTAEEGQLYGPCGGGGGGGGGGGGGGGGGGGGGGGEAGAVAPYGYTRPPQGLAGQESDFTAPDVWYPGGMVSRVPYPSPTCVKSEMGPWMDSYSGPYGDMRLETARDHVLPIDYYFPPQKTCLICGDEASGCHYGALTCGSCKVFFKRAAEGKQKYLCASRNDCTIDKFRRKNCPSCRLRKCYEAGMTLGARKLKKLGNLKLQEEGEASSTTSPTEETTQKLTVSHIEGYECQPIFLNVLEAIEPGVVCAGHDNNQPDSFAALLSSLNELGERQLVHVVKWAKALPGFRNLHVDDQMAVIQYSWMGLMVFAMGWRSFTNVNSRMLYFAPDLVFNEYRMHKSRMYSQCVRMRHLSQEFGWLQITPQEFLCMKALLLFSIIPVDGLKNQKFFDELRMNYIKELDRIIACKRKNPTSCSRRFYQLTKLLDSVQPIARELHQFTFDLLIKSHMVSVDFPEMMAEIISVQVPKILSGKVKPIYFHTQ

Test [6] has as its target Ratio of Nucleoli Translocation and Cytoplasm, AR (gene 367) (UniProt P10275). Briefly: UPITT_HCI_U2OS_AR_TIF2_Nucleoli_Cytoplasm_Ratio_Antagonist: University of Pittsburgh U2OS Androgen Receptor-Transcriptional Intermediary Factor 2 (AR-TIF2) Antagonism High Content Imaging Assay for Ratio of Nucleoli Translocation and Cytoplasm (AID 2283999).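 Further: antagonists lower the DHT-driven ratio of nucleolar to cytoplasmic red signal.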 A digest of the protocol: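 U2OS cells co-expressing RFP-tagged human AR and GFP-tagged TIF2, antagonist mode with DHT as baseline. Nucleolar-to-cytoplasmic red fluorescence ratio imaged by high-content microscopy; final compound 20 uM (0.2% DMSO) primary, 0.195–50 uM (0.5% DMSO) concentration-response.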

For test [7], the target named is Nucleoli Translocation, AR (gene 367) (UniProt P10275). Briefly: UPITT_HCI_U2OS_AR_TIF2_Nucleoli_Agonist: University of Pittsburgh U2OS Androgen Receptor-Transcriptional Intermediary Factor 2 (AR-TIF2) Agonism High Content Imaging Assay for Nucleoli Translocation (AID 2283998). A digest of the protocol: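 Red-tagged human androgen receptor co-expressed with GFP-tagged TIF2 serves as the binding reporter. Primary testing used 20 uM final (0.2% DMSO); follow-up dose response covered 0.195 to 50 uM final (0.5% DMSO).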

Test [8] deals with Ratio of Nucleoli Translocation and Cytoplasm, AR (gene 367) (UniProt P10275). Briefly: UPITT_HCI_U2OS_AR_TIF2_Nucleoli_Cytoplasm_Ratio_Agonist: University of Pittsburgh U2OS Androgen Receptor-Transcriptional Intermediary Factor 2 (AR-TIF2) Agonism High Content Imaging Assay for Ratio of Nucleoli Translocation and Cytoplasm (AID 2284000).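 Further: hits raise the red nucleolar to cytoplasm ratio above vehicle.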 A digest of the protocol: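 Read-out first: nucleolar-to-cytoplasm ratio of red (AR-RFP) signal, quantified by high-content imaging in U2OS cells co-expressing TIF2-GFP. Activity is scored as signal increase over DMSO. Single-point screening used 20 uM final (0.2% DMSO).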
Sequence of Ratio of Nucleoli Translocation and Cytoplasm, AR (gene 367) (P10275 whole entry, looked up): as above

By AC50 is commonly meant the midpoint of the concentration-response curve, whichever way the signal moves.

Records with an inconclusive call do not appear. Active and inactive are the calls of the source. How the source made its calls, unless noted: active means hit-call score of the fitted dose curve at least 0.9, where 1 is the maximum; inconclusive means response in the unintended direction; inactive means score below 0.9.

Turning to `c1ccc(C(O[C@@H]2CCCN(CCc3ccc4c(c3)OCO4)C2)c2ccccc2)cc1`, in test [1], the molecule was called inactive.
In the case of `CCOc1ccc2[nH]cc(C(=O)NCc3ccccc3)c(=O)c2n1`, the molecule was classed as inactive in test [2], in test [3] and in test [4].
As to `OCc1ccccc1`, the molecule was classed as inactive in test [5], in test [6] and in test [1].
On to `COc1cc(C(C)C)c2c(c1)S(=O)(=O)N(COc1cc(=O)n3cccc(OCCN4CCCCC4)c3n1)C2=O`, for which, in test [5], the half-maximal activity concentration (AC50) is 5.14 µM (active). The molecule was classed as inactive in test [7], in test [6], in test [8] and in test [1].
Regarding `CCc1ccc(O)c(C(C)(C)C)c1`, the result in test [2], in test [3] and in test [4] was inactive. The AC50 in test [1] is 0.679 µM (active).
With `Cn1c(=O)c2[nH]cnc2n(C)c1=O`, the molecule was classed as inactive in test [1].
For `CCN(CC)C(=S)SSC(=S)N(CC)CC`, the AC50 is 19.8 µM (active) in test [5], 50 µM (active) in test [7], 11.7 µM (active) in test [6] and 64.4 µM (active) in test [8]. Moreover, the call in test [2], in test [3] and in test [4] was inactive.
On to `O=C1CN(N=Cc2ccc([N+](=O)[O-])o2)C(=O)N1`, for which the concentration at half-maximal activity (AC50) in test [2] is 12.7 µM (active); in test [3] it was 46.8 µM (active). Besides, the molecule was called inactive in test [4].
For the molecule `CCCCOC(=O)c1ccccc1`, the outcome in test [5], in test [7] and in test [8] was inactive.
As for `C=CCc1cc(S(=O)(=O)c2ccc(O)c(CC=C)c2)ccc1O`, the concentration at half-maximal activity (AC50) in test [7] is 84 µM (active); in test [2] it was 8.67 µM (active). For the same molecule, the result in test [6], in test [8], in test [3], in test [4] and in test [1] was inactive.
With `NC(=O)NN=Cc1ccc([N+](=O)[O-])o1`, the molecule was classed as inactive in test [2] and in test [4]. For the same molecule, the AC50 in test [3] is 50 µM (active).
On to `CCCCCCOC(=O)CC(CC(=O)OCCCCCC)(OC(=O)CCC)C(=O)OCCCCCC`, for which the molecule was classed as inactive in test [5], in test [7] and in test [8].
For the molecule `CCCCCCCC/C=C\CCCCCCCC(=O)OC[C@@H](O)[C@H]1OC[C@H](O)[C@H]1O`, the molecule was called inactive in test [1].
In the case of `CCCCCCCC1CCC(=O)O1` (stereo unspecified), the call in test [2], in test [3] and in test [1] was inactive.
On to `c1ccc2cc3ccccc3cc2c1`, for which the AC50 in test [1] was 0.003 µM (active).
With `CC(C)c1nnc2ccc(-c3ocnc3-c3cc(F)ccc3F)cn12`, the figures for the AC50 in test [2] and in test [4] were 76.2 µM (active) and 50 µM (active), respectively. Moreover, the molecule was called inactive in test [3].
